In the experiment the target is Beta-2 adrenergic receptor (Homo sapiens) (UniProt P07550). The experiment is described as follows: Adrenergic beta2 receptor (ADRB2) small molecule agonists, cell-based qHTS assay (AID 1963593).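 On activation: CHO cells stably overexpressing human ADRB2.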 A digest of the protocol:
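CHO cells stably over-expressing ADRB2 were plated overnight at 37C, then dosed with compounds plus a stimulation mix containing 100uM IBMX and 25uM Ro-20-1724 for 0.5hr at room temperature. cAMP was measured by HTRF competition, 1hr.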

Inconclusive results are not listed. A call without a number means that no potency is given here. Values without a mark were called inactive. Active and inactive are the calls of the source. The call rests on the fitted dose curve.
Potency means the concentration at half of the fitted maximal effect.

Beta-2 adrenergic receptor (Homo sapiens), sequence (P07550 whole entry, looked up): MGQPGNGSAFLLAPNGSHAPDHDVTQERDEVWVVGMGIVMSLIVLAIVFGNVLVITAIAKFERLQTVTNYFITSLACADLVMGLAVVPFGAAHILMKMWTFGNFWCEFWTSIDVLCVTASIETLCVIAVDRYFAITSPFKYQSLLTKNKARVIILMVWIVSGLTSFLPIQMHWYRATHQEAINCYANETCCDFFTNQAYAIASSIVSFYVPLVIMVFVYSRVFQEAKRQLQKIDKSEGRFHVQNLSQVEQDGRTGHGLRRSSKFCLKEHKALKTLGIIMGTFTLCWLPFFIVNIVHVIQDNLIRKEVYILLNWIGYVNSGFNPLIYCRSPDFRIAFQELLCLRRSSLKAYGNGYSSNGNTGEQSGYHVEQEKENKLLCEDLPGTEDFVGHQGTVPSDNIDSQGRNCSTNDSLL

`[As]#[In]`: the Potency result was “inactive”.

On to `C#CC1(O)CCCCC1`, for which the Potency entry was “inactive”.

With `N#CCCl`, the Potency result was “inactive”.

Regarding `CCC1COC(Cn2cncn2)(c2ccc(Cl)cc2Cl)O1` (centres undefined), the Potency entry is “inactive”.

Regarding `CCOC(=O)COc1ccc(Cl)cc1Cl`, the Potency result is “inactive”.

As to `CC(Oc1cccc(Cl)c1)C(=O)O` (centres undefined), the Potency result is “inactive”.

In the case of `C[C@]12CC[C@H]3[C@@H](CCC4=CC(=O)CC[C@@]43C)[C@@H]1CC[C@@H]2C(=O)O`, the Potency entry is “inactive”.

In the case of `CN/C(=N\[N+](=O)[O-])NCc1cnc(Cl)s1`, the Potency entry is “inactive”.

Regarding `Cc1ccccc1CO[C@@H]1C[C@@]2(C(C)C)CC[C@]1(C)O2`, the Potency result was “inactive”.

In the case of `O=C(Nc1ccc2[nH]ccc2c1)c1cc2cc(F)ccc2n1Cc1cccc(F)c1`, the Potency result is “inactive”.

As to `Clc1ccc(C2(Cn3cncn3)CC(Br)CO2)c(Cl)c1` (centres undefined), the Potency entry is “inactive”.

As to `CC1(C)[C@H](C=C(Cl)Cl)[C@@H]1C(=O)O[C@@H](C#N)c1cccc(Oc2ccccc2)c1`, the Potency result is “inactive”.

On to `N#Cc1cc(I)c(O)c(I)c1`, for which the Potency result was “inactive”.

On to `CC(=O)C(Cl)C(=O)N(C)C` (centres undefined), for which the Potency result was “inactive”.

Consider `CCN(CCO)CCn1c(Cc2ccccc2)nc2c1c(=O)n(C)c(=O)n2C`, for which the Potency result is “inactive”.

As to `COc1cc(OC)nc(NC(=O)NS(=O)(=O)c2ncccc2OCC(F)(F)F)n1`, the Potency result was “inactive”.

For the compound `CC[C@H]1C[C@H]2[C@@H]3CCC4=CC(=O)CC[C@@H]4[C@H]3CC[C@]2(C)[C@H]1O`, the Potency entry was “inactive”.

As for `O=C(NC(=O)c1c(F)cccc1F)Nc1cc(Cl)c(Oc2ncc(C(F)(F)F)cc2Cl)c(Cl)c1`, the Potency result was “inactive”.

Take `C#CC(O)(C=CCl)CC` (centres undefined): the Potency result is “inactive”.

Regarding `CC1(c2ccc(Oc3ccccc3)cc2)OC(=O)N(Nc2ccccc2)C1=O` (centres undefined), the Potency entry is “inactive”.

Take `CCOP(=S)(OCC)SCSP(=S)(OCC)OCC`: the Potency entry was “inactive”.

For `O=C1NC(=O)C(=O)C(=O)N1`, the Potency result is “inactive”.

Regarding `CCC1(C2=NCCN2)Cc2ccccc2O1` (centres undefined), the Potency entry was “inactive”.

With `ClC(Cl)C(Cl)Cl`, the Potency entry was “inactive”.

Consider `Cc1cccc2sc3nncn3c12`, for which the Potency entry is “inactive”.

With `CN1C(=S)CN=C(c2ccccc2)c2cc(Cl)ccc21`, the Potency result is “inactive”.

As for `O=C(O)C(F)(F)C(F)(F)C(F)(F)C(F)(F)C(F)(F)F`, the Potency result is “inactive”.

With `COC(=O)C(C)Oc1ccc(Oc2ccc(Cl)cc2Cl)cc1` (centres undefined), the Potency result is “inactive”.

Regarding `CCC[CH2][Sn]([CH2]CCC)([O]C(C)=O)[O]C(C)=O`, the Potency entry was “inactive”.

As to `CNN`, the Potency entry was “inactive”.

Turning to `[O-][Cl+3]([O-])([O-])O`, the Potency result was “inactive”.

For the compound `CCN[C@@H](C)Cc1ccccc1`, the Potency entry was “inactive”.

For `NC1CCC(CC2CCC(N)CC2)CC1` (centres undefined), the Potency result is “inactive”.

For the compound `COc1ccc2[nH]cc(CCN(C(C)C)C(C)C)c2c1`, the Potency entry is “inactive”.

With `CCCCS(=O)(=O)Cl`, the Potency entry was “inactive”.

Turning to `C1CCC(C2CCCCC2)CC1`, the Potency result is “inactive”.

Take `CCS(=O)(=O)CCSP(=O)(OC)OC`: the Potency result was “inactive”.

`[CH3][Hg][Cl]`: the Potency result was “inactive”.

As to `COP(=S)(OC)Oc1ccc([N+](=O)[O-])c(C)c1`, the Potency entry is “inactive”.

Turning to `CC(=O)[C@H]1CC[C@H]2[C@@H]3CC[C@H]4C[C@H](O)CC[C@]4(C)[C@H]3C(=O)C[C@]12C`, the Potency result is “inactive”.

`O=S(=O)(C(Cl)(Cl)Cl)C(Cl)(Cl)Cl`: the Potency entry is “inactive”.

Consider `CCCCCCCCCCCCCCCCCCn1cc[n+](C)c1`, for which the Potency entry was “inactive”.

As to `NCC(CC(=O)O)c1ccc(Cl)cc1` (centres undefined), the activation is 10.6% [at 0.349 µM].

Consider `CC(C)(C)NC[C@H](O)c1ccc(O)cc1Cl`, for which the Potency was 6 nM (active).

For the origin of these results see PubChem BioAssay (Tox21).
